Experimental data from PubChem BioAssay (NCATS).
Results filed as inconclusive are left out. Where a call stands in place of a potency, no number is given. The source made the active and inactive calls. The call rests on the fitted dose curve; in most records, active means well fitted inhibition curve with a large enough effect; inconclusive means small, poorly fitted or top-dose-only effect; inactive means no such curve, though single readings can be large or run the other way. Residues, ends and D or L forms follow the SMILES beside them. *: point of attachment. Cbz = O=C(OCc1ccccc1)*; CH2Cl = ClC*

These compounds were tested against Retinal dehydrogenase 2 (Homo sapiens) (UniProt O94788) (assay: qHTS for Inhibitors of the Aldehyde Dehydrogenase Family (ALDH1A2) Confirmation screens (AID 2061314; further: nearly all actives have a fitted effect of over 65% in size; further: potency means the concentration at half of the fitted maximal effect)). Conditions: ALDH1A2 enzyme inhibition qHTS confirmation; series mostly up to 45.9 µM.
In the case of `Cn1ncc2c(C(=O)NCC(F)F)cc(-c3cccc(C(F)(F)F)c3)nc21`, the Potency is reported as “inactive”.
In the case of `COc1ccc(-c2ccc(CNc3ccc(N4CCN(C(=O)OC(C)(C)C)CC4)cc3)o2)cc1`, the Potency is reported as 11.3 µM (active).
`O=Cc1c(-c2ccccc2)no[n+]1[O-]` was tested, and the Potency was 11.3 µM (active).
For `O=c1c(Nc2ccc(Cl)c(Cl)c2)c(Nc2nnc(-c3ccncc3)s2)c1=O`, the Potency was 3.98 µM (active).
In the case of `CC(C)C[C@H](NC(=O)CNC(=O)OCc1ccccc1)C(=O)N[C@@H](Cc1ccccc1)C(=O)CCl` (Cbz-Gly-Leu-Phe-CH2Cl), the Potency is reported as 8.96 µM (active).
With `CC(=O)Nc1ccc(Nc2nc3c(S(=O)(=O)c4cccc(Cl)c4)nnn3c3ccsc23)cc1` the Potency was “inactive”.
`COc1ccccc1-c1cc(-c2ccccc2OC)c2onc(C)c2n1` was tested, and the Potency was “inactive”.
`Cc1c(NC(=O)c2cc3c(s2)CCCC3)cccc1-c1cn(C)c(=O)c(Nc2ccc(C3C(=O)N(C)CCN3C)cc2)n1` (centres undefined) was tested, and the Potency was “inactive”.
In the case of `CN(CC(=O)Nc1ccc(N2CCOCC2)cc1)Cc1c(O)ccc2ccccc12`, the Potency is reported as 10.1 µM (active).
With `COc1ccc(Nc2ncc(C(=O)N3CCN(c4ccc(F)cc4)CC3)c3ccccc23)cc1` the Potency was “inactive”.
For `O=C1Cc2cc(C(=O)c3ccco3)ccc2N1`, the Potency was 2.52 µM (active).
In the case of `CC(=O)c1ccc(NC(=O)CSc2ccc3nc(-c4ccccc4)cn3n2)cc1`, the Potency is reported as 15.8 µM (active).
With `Cc1nc(SCC(=O)c2ccc(F)cc2)n[nH]1` the Potency was “inactive”.
With `Cc1ccc(-n2c(=O)c3c(cnn3C)n(CC(=O)Nc3ccccc3C)c2=O)cc1` the Potency was “inactive”.
For `CC(=O)Nc1sc2c(c1-c1cccc(F)c1)CCNC2`, the Potency was 20.1 µM (active).
`O=C(Nc1cc(Cc2ccccc2)ccn1)c1ccc(-c2cccc([N+](=O)[O-])c2)o1` was tested, and the Potency was 5.01 µM (active).
In the case of `CCOc1cc(CNc2ccc(C(=O)O)cc2)ccc1OCc1ccccc1`, the Potency is reported as 2.57 µM (active).
`COc1ccc(C2Nc3ccccc3C(=O)N2Cc2ccco2)cc1COc1cccc(NC(C)=O)c1` (centres undefined) was tested, and the Potency was 11.3 µM (active).
With `Oc1ccc(CNc2cccnc2)c2cccnc12` the Potency was 5.65 µM (active).
With `CC(C)(C)OC(=O)N1CCN(c2ccc(NCc3ccc(-c4ccccc4F)o3)cc2)CC1` the Potency was “inactive”.
For `COc1ccc(C2Nc3ccccc3C(=O)N2CC(C)(C)C)cc1COc1ccc(NC(C)=O)cc1` (centres undefined), the Potency was 31.6 µM (active).
`Cc1cccc(CNc2ccnc(-c3cccc4ccccc34)n2)c1` was tested, and the Potency was “inactive”.
`Cc1noc(C)c1-c1cccc(-c2nn3c(=O)cc(N4CCNCC4)nc3s2)c1` was tested, and the Potency was 6.31 µM (active).
For `CC(=O)c1ccc(N2CCN(S(=O)(=O)c3ccc4c(c3)C(C)(C)C(=O)N4)CC2)cc1`, the Potency was “inactive”.

The compounds below were run against Retinaldehyde dehydrogenase 3 (Homo sapiens) (UniProt P47895) (assay: qHTS for Inhibitors of the Aldehyde Dehydrogenase Family (ALDH1A3) Primary screen (AID 2061315)). Conditions: ALDH inhibition qHTS; series mostly up to 56 µM.
For `Cc1ccc(OCCn2c(CCNC(=O)c3ccccc3[N+](=O)[O-])nc3ccccc32)cc1`, the Potency was “inactive”.
For `O=C(O)c1cccnc1SC1=NS(=O)(=O)c2ccccc21`, the Potency was “inactive”.
In the case of `Cc1ccc(-c2nn3c(C)nnc3s2)cc1NCc1ccc(-c2cccc(Cl)c2)o1`, the Potency is reported as “inactive”.
With `Fc1c(-c2ccc3ncnc(NCc4cccs4)c3c2)ccc2c1OCO2` the Potency was “inactive”.
With `NC(=O)C1CCN(c2nccc(-c3ccc4c(c3)OCCO4)n2)CC1` the Potency was “inactive”.
With `CC(C)(C)OC(=O)N1CCN(c2ccc(NCc3cncc(-c4ccc(C#N)cc4)c3)cc2)CC1` the Potency was “inactive”.
In the case of `CC(=O)N1CCN(c2ccc(NCc3ccc(-c4ccc(Br)cc4)o3)cc2)CC1`, the Potency is reported as “inactive”.
For `N#Cc1c(-c2ccc(C(=O)c3ccc(O)cc3)cc2)no[n+]1[O-]`, the Potency was “inactive”.
In the case of `O=C(CN1C(=O)N/C(=C\c2cccn2-c2cccc(C(=O)O)c2)C1=O)Nc1ccc(F)cc1`, the Potency is reported as “inactive”.
In the case of `Cc1ccc2nc3sc(C(=O)NCCN4CCOCC4)cc3cc2c1`, the Potency is reported as “inactive”.
`N#Cc1c(-c2ccc3c(c2)OCO3)no[n+]1[O-]` was tested, and the Potency was “inactive”.
In the case of `COc1ccc(-c2ccc(CNc3ccc(N4CCN(C(=O)OC(C)(C)C)CC4)cc3)o2)cc1`, the Potency is reported as “inactive”.
`O=Cc1c(-c2ccccc2)no[n+]1[O-]` was tested, and the Potency was “inactive”.
With `O=c1c(Nc2ccc(Cl)c(Cl)c2)c(Nc2nnc(-c3ccncc3)s2)c1=O` the Potency was “inactive”.
For `CC(C)C[C@H](NC(=O)CNC(=O)OCc1ccccc1)C(=O)N[C@@H](Cc1ccccc1)C(=O)CCl` (Cbz-Gly-Leu-Phe-CH2Cl), the Potency was “inactive”.
With `Cc1c(NC(=O)c2cc3c(s2)CCCC3)cccc1-c1cn(C)c(=O)c(Nc2ccc(C3C(=O)N(C)CCN3C)cc2)n1` (centres undefined) the Potency was “inactive”.
For `O=C1Cc2cc(C(=O)c3ccco3)ccc2N1`, the Potency was “inactive”.
With `Cc1nc(SCC(=O)c2ccc(F)cc2)n[nH]1` the Potency was “inactive”.
For `CC(=O)Nc1sc2c(c1-c1cccc(F)c1)CCNC2`, the Potency was “inactive”.
In the case of `O=C(Nc1cc(Cc2ccccc2)ccn1)c1ccc(-c2cccc([N+](=O)[O-])c2)o1`, the Potency is reported as “inactive”.
In the case of `COc1ccc(C2Nc3ccccc3C(=O)N2Cc2ccco2)cc1COc1cccc(NC(C)=O)c1` (centres undefined), the Potency is reported as “inactive”.
`CC(C)(C)OC(=O)N1CCN(c2ccc(NCc3ccc(-c4ccccc4F)o3)cc2)CC1` was tested, and the Potency was “inactive”.
`COc1ccc(C2Nc3ccccc3C(=O)N2CC(C)(C)C)cc1COc1ccc(NC(C)=O)cc1` (centres undefined) was tested, and the Potency was “inactive”.
`Cc1cccc(CNc2ccnc(-c3cccc4ccccc34)n2)c1` was tested, and the Potency was “inactive”.
For `Cc1noc(C)c1-c1cccc(-c2nn3c(=O)cc(N4CCNCC4)nc3s2)c1`, the Potency was “inactive”.
